Results on six compounds are retold here after PubChem BioAssay.

The test system of assay [1] is Plasmodium falciparum Sir2 (PF13_0152, Sir2A). The assay can be described thus: Plasmodium falciparum Sir2A binding compounds – biochemical, small-molecule microarray, 635 nm fluorescence, primary screen (AID 1098).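 Note: score merges spot fluorescence intensity with its signal-to-noise ratio.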 The note with it: fluorescence 635 nm, higher = more signal.
The nature of assay [2]: probe aDKK1 binding to arrayed compounds – biochemical, biotinylated probe, 635/667 nm fluorescence, primary screen (AID 1099).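 Note: score merges 667nm spot fluorescence with signal to noise across triplicate slides.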 The following applies: small-molecule microarray, higher = more signal.
The nature of assay [3]: probe aCHRDL2 binding to arrayed compounds – biochemical, biotinylated probe, 635/667 nm fluorescence, primary screen (AID 1100). The following applies: small-molecule microarray, higher = more signal.
Assay [4] in a line: change in splice reporter luminescence, either direction, cell-based, HEK293, spliceosome inhibition project, primary screen (AID 1101).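 Note: HEK293 cells carrying a splicing-competent luciferase reporter gene; test concentration not given here.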 The following applies: HEK293 splicing luciferase reporter, 24 h, higher = more signal, called active from +8 up or from −8 down. In general terms: Reporter assays use an easily measured gene product as a stand-in for the process of interest.
Assay [5] addresses Fibroblast growth factor 10 (Homo sapiens) (UniProt O15520). The assay can be described thus: compounds binding fibroblast growth factor 10 – biochemical, small-molecule microarray, 635 nm fluorescence, primary screen (AID 1102). The note with it: FGF10 binding, fluorescence 635 nm, higher = more signal.
The subject of assay [6] is glycogen synthase kinase-3 (GSK3A per assay name; protocol says GSK3B). The assay can be described thus: compounds binding glycogen synthase kinase-3 – biochemical, small-molecule microarray, 635 nm fluorescence, GSK3A, primary screen (AID 1103). Note: the record names both GSK3A and GSK3B. The note with it: fluorescence 635 nm, higher = more signal.
In assay [7] the target is Epidermal growth factor receptor (Homo sapiens) (UniProt P00533). The assay can be described thus: compounds binding epidermal growth factor receptor – biochemical, small-molecule microarray, 635 nm fluorescence, primary screen (AID 1104).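 Note: score merges 667 nm emission intensity with spot signal to noise over triplicate slides.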 The following applies: EGFR binding, higher = more signal.
The target in assay [8] is Follistatin-related protein 3 (Homo sapiens) (UniProt O95633). The assay can be described thus: compounds binding follistatin-related protein 3 – biochemical, small-molecule microarray, 635 nm fluorescence, primary screen (AID 1105).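 Note: score merges emission near 667 nm and signal to noise per printed spot across three slides.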 The note with it: FSTL3 binding, higher = more signal.
Assay [9] has as its target Dickkopf-related protein 1 (Homo sapiens) (UniProt O94907). The assay can be described thus: small molecules binding DKK1 protein – biochemical, small-molecule microarray, 635 nm fluorescence scan, primary screen (AID 1106).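 Note: score merges emission near 667 nm with signal to noise over three replicate slides.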 The note with it: higher = more signal.
In assay [10] the test system is Inhibin beta A chain (activin A). The assay can be described thus: small molecules binding activin A – biochemical, small-molecule microarray, 635 nm fluorescence scan, primary screen (AID 1107).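 Note: mouse activin A protein probed at 4.33 µg/mL on printed slides; score merges bound-protein fluorescence near 667 nm with spot signal-to-noise.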 The note with it: INHBA, higher = more signal.
Assay [11] has as its system Human papillomavirus type 1a protein E7 (residues 44-93). The assay can be described thus: small molecules binding HPV E7 44-93 – biochemical, small-molecule microarray, residues 44-93, 635 nm fluorescence, primary screen (AID 1108).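 Note: E7 fragment applied at 1 µg/mL in TBST for 1 h at 4 C; score combines spot fluorescence with its signal to noise ratio.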 The note with it: fluorescence 635 nm, higher = more signal.
A short description of assay [12]: hepatitis C replication reporter changes, two-sided – Huh7 cells, luciferase reporter, HCV replication inhibitor project, primary screen (AID 1109).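 Note: huh7 hepatoma cells harbouring a luciferase neomycin HCV replicon reporter; luciferase luminescence as measure of HCV replicon replication; test concentration not given here.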 The following applies: Huh7 HCV replicon luciferase reporter, 48 h; higher = more signal.
The target in assay [13] is Left-right determination factor 2 (Homo sapiens) (UniProt O00292). The assay can be described thus: small molecules binding LEFTY2 protein – biochemical, small-molecule microarray, 635 nm fluorescence scan, primary screen (AID 1110). The note with it: higher = more signal.
In assay [14] the target is Calmodulin-1 (Homo sapiens) (UniProt P0DP23). The assay can be described thus: small molecules binding calmodulin-1 with EGTA – biochemical, small-molecule microarray, Cy5-labelled CALM1, profiling panel (AID 1111).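 Note: labelled calmodulin applied in Tris saline Tween buffer holding calcium plus EGTA and DTT.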 The note with it: Cy5-CALM1 binding fluorescence, higher = more signal.
For assay [15] the target is unchanged. The assay can be described thus: small molecules binding Ca-loaded calmodulin-1 – biochemical, small-molecule microarray, Cy5-labelled CALM1, plus calcium, artefact control for SMM control-protein annotation, profiling panel (AID 1112).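 Note: score merges spot fluorescence with signal to noise from triplicate slides.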 The note with it: Cy5-CALM1 binding fluorescence, higher = more signal.
Assay [16] can be described thus: probe aWnt5a binding to arrayed compounds – biochemical, biotinylated probe, 635/667 nm fluorescence, primary screen (AID 1113).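 Note: score merges 667 nm fluorescence intensity with signal-to-noise per printed feature.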 The following applies: small-molecule microarray, higher = more signal.
Assay [17] is described as follows: probe aShh binding to arrayed compounds – biochemical, biotinylated probe, 635/667 nm fluorescence, primary screen (AID 1114).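 Note: probe is biotin-labelled aShh protein from a stem cell growth factor screen; measures binding of labelled protein to compounds printed on the slide; score merges feature fluorescence at 667 nm with signal-to-noise.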 The note with it: small-molecule microarray, higher = more signal.
Assay [18] in a line: probe aNog binding to arrayed compounds – biochemical, biotinylated probe, 635/667 nm fluorescence, primary screen (AID 1115).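 Note: probe is biotinylated aNog protein used at 0.15 µg/mL for 1 h at 4 C; z-score combines 667 nm fluorescence of each spot with its signal to noise.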 The note with it: small-molecule microarray, higher = more signal.
Assay [19] has as its target Torsin-1A-interacting protein 1 (Homo sapiens) (UniProt Q5JTV8). The assay can be described thus: compound microarray binding of lysate hLAP1 – cell lysate, small-molecule microarray, COS7 lysate, 635/667 nm fluorescence, primary screen (AID 1116). The note with it: 635 nm fluorescence, higher = more signal.
In assay [20] the target is Alpha-bungarotoxin (Bungarus multicinctus) (UniProt P60615). The assay can be described thus: compounds binding labelled alpha-BTX control protein – biochemical, small-molecule microarray, Alexa647 label, 635/667 nm fluorescence, artefact control for SMM control protein annotation, profiling panel (AID 1117). The following applies: alpha-BTX-A647 binding fluorescence, higher = more signal.

The source made the active and inactive calls.

Sequence of Epidermal growth factor receptor (Homo sapiens) (P00533 whole entry, looked up): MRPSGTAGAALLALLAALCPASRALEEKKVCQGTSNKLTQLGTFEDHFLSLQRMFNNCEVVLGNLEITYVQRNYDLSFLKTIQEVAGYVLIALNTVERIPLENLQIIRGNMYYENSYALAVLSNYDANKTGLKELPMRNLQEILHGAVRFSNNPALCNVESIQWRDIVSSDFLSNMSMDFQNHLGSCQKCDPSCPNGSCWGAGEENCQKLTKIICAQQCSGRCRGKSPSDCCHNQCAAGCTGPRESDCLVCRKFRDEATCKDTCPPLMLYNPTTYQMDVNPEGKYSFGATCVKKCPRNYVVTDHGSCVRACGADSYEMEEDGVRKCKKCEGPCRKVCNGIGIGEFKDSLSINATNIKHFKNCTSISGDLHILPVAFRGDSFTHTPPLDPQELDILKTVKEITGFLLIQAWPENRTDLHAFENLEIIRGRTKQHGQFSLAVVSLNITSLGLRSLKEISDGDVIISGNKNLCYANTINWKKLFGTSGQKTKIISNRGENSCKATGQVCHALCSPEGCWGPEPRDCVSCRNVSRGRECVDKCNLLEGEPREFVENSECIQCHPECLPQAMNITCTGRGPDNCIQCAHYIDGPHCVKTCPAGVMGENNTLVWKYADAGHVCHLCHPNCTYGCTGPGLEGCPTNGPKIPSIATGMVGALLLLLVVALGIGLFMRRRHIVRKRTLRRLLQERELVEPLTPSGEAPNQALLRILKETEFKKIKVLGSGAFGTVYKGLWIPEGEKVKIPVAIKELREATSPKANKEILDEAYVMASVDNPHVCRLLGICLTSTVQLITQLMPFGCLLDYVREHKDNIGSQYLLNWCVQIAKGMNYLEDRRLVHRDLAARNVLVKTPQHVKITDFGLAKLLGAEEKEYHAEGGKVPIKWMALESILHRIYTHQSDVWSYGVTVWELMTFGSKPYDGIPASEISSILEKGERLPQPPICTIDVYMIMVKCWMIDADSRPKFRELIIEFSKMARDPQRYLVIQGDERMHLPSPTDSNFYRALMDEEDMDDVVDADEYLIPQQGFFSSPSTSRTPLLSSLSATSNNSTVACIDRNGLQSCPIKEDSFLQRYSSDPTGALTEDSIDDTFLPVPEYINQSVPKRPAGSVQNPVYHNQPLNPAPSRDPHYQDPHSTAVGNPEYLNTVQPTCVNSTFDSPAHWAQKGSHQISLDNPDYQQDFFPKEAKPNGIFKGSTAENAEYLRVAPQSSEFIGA
Sequence of Torsin-1A-interacting protein 1 (Homo sapiens) (Q5JTV8 whole entry, looked up): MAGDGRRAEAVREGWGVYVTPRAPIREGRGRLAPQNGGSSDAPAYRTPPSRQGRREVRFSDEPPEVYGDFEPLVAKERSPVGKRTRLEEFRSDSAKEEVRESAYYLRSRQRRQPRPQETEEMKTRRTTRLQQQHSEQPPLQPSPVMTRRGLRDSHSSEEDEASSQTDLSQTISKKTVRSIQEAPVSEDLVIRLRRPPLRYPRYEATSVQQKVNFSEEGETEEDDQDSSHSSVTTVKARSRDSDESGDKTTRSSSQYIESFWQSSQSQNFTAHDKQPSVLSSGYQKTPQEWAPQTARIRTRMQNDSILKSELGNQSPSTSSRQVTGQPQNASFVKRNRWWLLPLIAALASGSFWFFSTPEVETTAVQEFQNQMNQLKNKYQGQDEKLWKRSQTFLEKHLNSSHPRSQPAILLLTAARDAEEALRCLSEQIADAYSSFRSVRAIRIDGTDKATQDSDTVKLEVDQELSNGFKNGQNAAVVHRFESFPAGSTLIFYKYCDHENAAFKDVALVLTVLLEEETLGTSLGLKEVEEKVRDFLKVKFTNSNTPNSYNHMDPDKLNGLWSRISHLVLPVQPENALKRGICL
Sequence of Fibroblast growth factor 10 (Homo sapiens) (O15520 whole entry, looked up): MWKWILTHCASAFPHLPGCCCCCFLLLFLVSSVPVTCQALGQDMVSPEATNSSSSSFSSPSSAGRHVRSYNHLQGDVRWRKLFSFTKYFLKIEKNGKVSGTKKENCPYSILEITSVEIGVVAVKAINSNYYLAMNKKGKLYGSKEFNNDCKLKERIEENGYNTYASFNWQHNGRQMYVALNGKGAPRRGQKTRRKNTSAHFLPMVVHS
Sequence of Alpha-bungarotoxin (Bungarus multicinctus) (P60615 whole entry, looked up): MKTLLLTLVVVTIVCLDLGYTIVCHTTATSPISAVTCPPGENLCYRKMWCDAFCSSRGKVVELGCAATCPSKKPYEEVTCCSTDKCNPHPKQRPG
Sequence of Dickkopf-related protein 1 (Homo sapiens) (O94907 whole entry, looked up): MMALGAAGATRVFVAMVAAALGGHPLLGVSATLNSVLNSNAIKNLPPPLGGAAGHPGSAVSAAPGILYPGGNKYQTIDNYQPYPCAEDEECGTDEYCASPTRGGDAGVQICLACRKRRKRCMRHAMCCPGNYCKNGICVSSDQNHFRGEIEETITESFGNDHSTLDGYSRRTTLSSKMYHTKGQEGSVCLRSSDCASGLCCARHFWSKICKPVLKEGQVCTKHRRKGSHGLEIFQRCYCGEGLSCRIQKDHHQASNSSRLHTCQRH
Sequence of Left-right determination factor 2 (Homo sapiens) (O00292 whole entry, looked up): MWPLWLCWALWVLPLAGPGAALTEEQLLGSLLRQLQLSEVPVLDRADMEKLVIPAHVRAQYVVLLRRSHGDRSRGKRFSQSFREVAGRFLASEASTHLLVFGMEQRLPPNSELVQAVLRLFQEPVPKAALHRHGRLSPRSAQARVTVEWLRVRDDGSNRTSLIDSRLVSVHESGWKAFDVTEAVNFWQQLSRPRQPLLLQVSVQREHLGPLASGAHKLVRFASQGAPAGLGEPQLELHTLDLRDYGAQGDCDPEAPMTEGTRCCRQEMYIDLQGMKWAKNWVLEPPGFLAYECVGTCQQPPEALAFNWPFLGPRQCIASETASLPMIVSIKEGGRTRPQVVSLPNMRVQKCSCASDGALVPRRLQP
Sequence of Follistatin-related protein 3 (Homo sapiens) (O95633 whole entry, looked up): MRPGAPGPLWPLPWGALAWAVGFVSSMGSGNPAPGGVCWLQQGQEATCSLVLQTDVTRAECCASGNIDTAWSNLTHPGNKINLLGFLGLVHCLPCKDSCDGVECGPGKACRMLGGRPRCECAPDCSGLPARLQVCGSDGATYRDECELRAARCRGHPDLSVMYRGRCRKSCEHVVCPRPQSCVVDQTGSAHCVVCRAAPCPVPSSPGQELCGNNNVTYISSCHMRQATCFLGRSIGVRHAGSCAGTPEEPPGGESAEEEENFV

For the compound `CCCCN1CC=CC23O[C@@H]4/C=C\CCCOC(=O)C4[C@H]2C(=O)N(C(C)CO)[C@@H]3C1=O` (stereo not given in full), the composite z-score in assay [1] was 1.62; in assay [2] it was -0.292; in [3] it was -0.305; in assay [5], -0.319; in [6], -0.969; in [7], -0.154. For the same compound, the composite z-score in assay [8] was -0.43; in [9], 0.326; in [10] it was 0.788; in assay [11] it was -0.779; in assay [13], -0.697; in assay [14] it was -0.573. The composite z-score in [15] was -0.101; in assay [16], -0.172; in assay [17], -0.17; in assay [18], -0.186; in [19] it was -0.585; in assay [20], -0.0491. Also, the z-score in assay [4] was -0.577 (inactive); in [12], -0.112.

`C=C(/C(=C/C[C@@H](OC(C)=O)c1ccc(CO)o1)c1cnc2ccccc2c1)C(C)C`: the composite z-score in assay [1] was 1.18; in [2] it was -0.198; in [3] it was -0.541; in [5], 1.66; in [6] it was 1.32; in assay [7], 0.792. Moreover, the composite z-score in [8] came to 1.45; in assay [9], 1.24; in assay [10] it was 1.39; in assay [11], 1.09; in [13], 1.06; in assay [14] it was 0.384. Also, the composite z-score was -1.12 in [15]; -0.0346 in [16]; 0.123 in assay [17]; 0.153 in assay [18]; 1.24 in assay [19]; 0.818 in assay [20]. For the same compound, the z-score in assay [4] is -0.541 (inactive); in assay [12], -2.37.

In the case of `C=CCC(OC(C)=O)[C@@H]1[C@@H](N(Cc2cc3ccccc3o2)C(=O)c2cccc3ccccc23)c2cc(OCCCO)ccc2N1C(=O)Cc1ccc(OC)cc1` (stereo not given in full), the composite z-score in assay [1] was 0.495; in [2] it was 0.136; in [3], 0.0527; in [5], 0.568; in [6], 0.12; in assay [7], 0.24. The composite z-score in assay [8] was 0.579; in [9], 0.429; in assay [10], 1.2; in assay [11], -0.0348; in assay [13], 0.443; in assay [14] it was -0.158. For the same compound, the composite z-score is 0.344 in assay [15]; -0.0816 in [16]; -0.0146 in assay [17]; 0.328 in assay [18]; 0.153 in [19]; 0.608 in assay [20]. Besides, the figures for the z-score in [4] and in [12] were -1.04 (inactive) and -0.431, respectively.

In the case of `[N-]=[N+]=NCc1ccccc1[C@H]1OC(c2ccc(OCCCO)cc2)=N[C@@]1(Cc1ccccc1)C(=O)O`, the composite z-score in assay [1] was found to be 0.208; in assay [2] it was 0.213; in [3], 0.884; in assay [5], 0.621; in assay [6], 0.51; in assay [7], 0.0378. For the same compound, the composite z-score in assay [8] is 0.47; in [9], -0.213; in assay [10], 1.25; in assay [11], 1.38; in assay [13], 0.115; in assay [14] it was 1.46. The composite z-score in assay [15] was 0.484; in [16], 0.0079; in [17] it was 0.199; in assay [18] it was -0.204; in [19], 0.875; in assay [20], 0.96. The z-score is -1.01 (inactive) in assay [4] and -2.64 in [12].

As for `CO[C@H]1O[C@H](CO)[C@@H](OC(=O)Nc2ccc(C(F)(F)F)cc2)[C@H](OC(=O)Nc2ccccc2)[C@@H]1OC(=O)Nc1ccccc1`, the composite z-score is 1.02 in assay [1]; -0.442 in assay [2]; 0.144 in [3]; 1.07 in [5]; 1.23 in [6]; 0.74 in assay [7]. Moreover, the composite z-score amounted to 0.743 in assay [8]; 0.295 in assay [9]; 0.378 in assay [10]; 1.34 in assay [11]; 0.003 in [13]; 1.08 in assay [14]. Further, the composite z-score in [15] is -0.778; in [16], 0.0887; in assay [17], -0.102; in assay [18], -0.305; in [19], 1.01; in [20], 0.462. The z-score in assay [4] is -0.577 (inactive); in [12] it was 0.0041.

As to `CC(=O)n1cc(C(O)C2C=CC3C(=O)N(c4ccccc4)C(=O)C3N2Nc2ccc(C#N)cc2)c2ccccc21` (stereo not given), the composite z-score in [1] was 0.696; in [2], 0.415; in assay [3], 1.07; in assay [5], 0.879; in assay [6], 0.186; in assay [7] it was -0.105. The composite z-score in assay [8] was 0.0519; in [9], -0.817; in assay [10], 0.854; in assay [11], 1.48; in assay [13], -0.125; in assay [14] it was 0.449. In addition, the composite z-score was -0.577 in assay [15]; 0.155 in assay [16]; 0.385 in assay [17]; 1.02 in assay [18]; 0.557 in assay [19]; 0.645 in [20]. The values for the z-score in assay [4] and in assay [12] were 0.888 (inactive) and -0.41, respectively.
